Inconclusive results are not listed. Calls of active or inactive are those of the source. The call rests on the fitted dose curve.
Key:
[1] = Primary qHTS for inhibitors of SARS-S pseudo-typed particle cell entry (AID 1479145); further: nearly all actives have a fitted effect of over 45% in size
[2] = Primary qHTS for Huh7 cytotoxicity: counterscreen for inhibitors of MERS-S pseudotyped particle cell entry (AID 1479147)
[3] = Primary qHTS for inhibitors of MERS-S pseudo-typed particle cell entry (AID 1479149); further: nearly all actives have a fitted effect of over 60% in size
[4] = Primary qHTS for Vero E6 cytotoxicity: counterscreen for inhibitors of SARS-S pseudo-typed particle cell entry (AID 1479150)

Measured: Potency

C[C@H](CS)C(=O)N1CCC[C@H]1C(=O)O
inactive: all assays above

OCCOCCN1CCN(C2=Nc3ccccc3Sc3ccccc32)CC1
inactive: all assays above

CN[C@@H]1[C@H](O)[C@H](NC)[C@H]2O[C@@]3(O)C(=O)C[C@@H](C)O[C@H]3O[C@@H]2[C@H]1O
inactive: all assays above

Cc1ccc(C(C)C)c(O)c1
inactive: all assays above

CC(C)(CO)[C@@H](O)C(=O)NCCCO
inactive: all assays above

NC(=O)c1ncn([C@@H]2O[C@H](CO)[C@@H](O)[C@H]2O)c1O
inactive: all assays above

Cc1onc(-c2ccccc2)c1-c1ccc(S(N)(=O)=O)cc1
inactive: all assays above

CC(C)CN(C[C@@H](O)[C@H](Cc1ccccc1)NC(=O)O[C@H]1CO[C@H]2OCC[C@H]21)S(=O)(=O)c1ccc(N)cc1
inactive: all assays above

O=C(O)CCCCC(=O)O
inactive: all assays above

Cc1cccc(C)c1OCC(=O)N[C@@H](Cc1ccccc1)[C@@H](O)C[C@H](Cc1ccccc1)NC(=O)[C@H](C(C)C)N1CCCNC1=O
inactive: all assays above

CCCCCCCCCCCCSCCOCCO
inactive: all assays above

O=C(COCCOCCOCC(=O)Nc1c(I)cc(I)c(C(=O)O)c1I)Nc1c(I)cc(I)c(C(=O)O)c1I
inactive: all assays above

O=C(NCC1CCCCN1)c1cc(OCC(F)(F)F)ccc1OCC(F)(F)F (stereo unspecified)
inactive: all assays above

CCN1CCC[C@H]1CNC(=O)c1cc(S(N)(=O)=O)ccc1OC
inactive: all assays above

Nc1ncnc2c1ncn2[C@@H]1O[C@H](CO)[C@@H](O)[C@H]1O
inactive: all assays above

CCN(Cc1ccncc1)C(=O)C(CO)c1ccccc1 (stereo unspecified)
inactive: all assays above

O=C(O)c1ccccc1Nc1cccc(C(F)(F)F)c1
inactive: all assays above

NC(=O)c1cnccn1
inactive: all assays above

CN[C@@H]1[C@@H](O)[C@@H](O[C@@H]2[C@H](O)[C@H](O[C@H]3OC(CN)=CC[C@H]3N)[C@@H](N)C[C@H]2N)OCC1(C)O (stereo partly specified)
inactive: all assays above

CC(C)Cc1ccc(C(C)C(=O)O)cc1 (stereo unspecified)
inactive: all assays above

CN(C)CCOC(=O)COc1ccc(Cl)cc1
inactive: all assays above

CCOC(=O)c1ccc(OCCN2C[C@H](O)[C@@H](O)[C@H](O)[C@H]2CO)cc1
inactive: all assays above

Nc1ccc(C(=O)Oc2ccccc2)c(O)c1
inactive: all assays above

CC(=O)OCC(COC(C)=O)OC(C)=O
inactive: all assays above

Nc1ccc(S(N)(=O)=O)cc1
inactive: all assays above

CC(C)[C@H]1C(=O)N2CCC[C@H]2[C@]2(O)O[C@](NC(=O)[C@@H]3C[C@@H]4c5cccc6[nH]cc(c56)C[C@H]4N(C)C3)(C(C)C)C(=O)N12
inactive: [1] | [2] | [4]

CCCCCCCCCCC[C@@H](C[C@@H]1OC(=O)[C@H]1CCCCCC)OC(=O)[C@H](CC(C)C)NC=O
inactive: all assays above

Cc1cc(OI)c(C(C)C)cc1-c1cc(C(C)C)c(OI)cc1C
inactive: [1] | [2] | [4]

NC(=O)c1cc[n+](CC2=C(C(=O)[O-])N3C(=O)[C@@H](NC(=O)Cc4cccs4)[C@H]3SC2)cc1
inactive: all assays above

CNNCc1ccc(C(=O)NC(C)C)cc1
inactive: all assays above

CO[C@@]1(NC(=O)Cc2cccs2)C(=O)N2C(C(=O)O)=C(COC(N)=O)CS[C@@H]21
inactive: all assays above

CCC[C@@]1(CCc2ccccc2)CC(O)=C([C@H](CC)c2cccc(NS(=O)(=O)c3ccc(C(F)(F)F)cn3)c2)C(=O)O1
inactive: all assays above

From PubChem BioAssay (NCATS)
